Compound activity (PubChem)
Compounds with a hit are over-represented: about 1.1% of the library has one in this group of screens.
PLK1 kinase inh – human PLK1 kinase inhibitors, primary screen, biochemical, TR-FRET; Serine/threonine-protein kinase PLK1 (Homo sapiens), P53350; recombinant PLK1 kinase, TR-FRET peptide phosphorylation; inhibition, % at 10 µM; 0.53% of 97,000 active; AID 619, 2007;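 active means inhibition of 50% or more in the single-concentration screen; inactive means inhibition below 50%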
Plk1 PBD FP – Plk1 polo box domain binding inhibitors, primary screen, biochemical, fluorescence polarization | Serine/threonine-protein kinase PLK1 (Homo sapiens), P53350 | Plk1 PBD phosphopeptide binding | inhibition, %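 (tested at about 20 µM)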 | 0.13% of 97,000 active; in the data active means inhibition above about 34%, passing the limit was not always enough
Mac1 fbg enh – enhancers of CD11b/CD18 adhesion to fibrinogen, primary screen, K562 cells, luminescence. 0.07% of 93,000 active. activation, % at 10 µM. ATPlite luminescence. Integrin beta-2 (Homo sapiens) + Integrin alpha-M (Homo sapiens), P05107+P11215;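 active means 10 µM primary screen giving 50% or more activity, confirmed by 40% or more on retest at that dose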
Target sequence (P05107 whole entry, looked up, other chains not shown): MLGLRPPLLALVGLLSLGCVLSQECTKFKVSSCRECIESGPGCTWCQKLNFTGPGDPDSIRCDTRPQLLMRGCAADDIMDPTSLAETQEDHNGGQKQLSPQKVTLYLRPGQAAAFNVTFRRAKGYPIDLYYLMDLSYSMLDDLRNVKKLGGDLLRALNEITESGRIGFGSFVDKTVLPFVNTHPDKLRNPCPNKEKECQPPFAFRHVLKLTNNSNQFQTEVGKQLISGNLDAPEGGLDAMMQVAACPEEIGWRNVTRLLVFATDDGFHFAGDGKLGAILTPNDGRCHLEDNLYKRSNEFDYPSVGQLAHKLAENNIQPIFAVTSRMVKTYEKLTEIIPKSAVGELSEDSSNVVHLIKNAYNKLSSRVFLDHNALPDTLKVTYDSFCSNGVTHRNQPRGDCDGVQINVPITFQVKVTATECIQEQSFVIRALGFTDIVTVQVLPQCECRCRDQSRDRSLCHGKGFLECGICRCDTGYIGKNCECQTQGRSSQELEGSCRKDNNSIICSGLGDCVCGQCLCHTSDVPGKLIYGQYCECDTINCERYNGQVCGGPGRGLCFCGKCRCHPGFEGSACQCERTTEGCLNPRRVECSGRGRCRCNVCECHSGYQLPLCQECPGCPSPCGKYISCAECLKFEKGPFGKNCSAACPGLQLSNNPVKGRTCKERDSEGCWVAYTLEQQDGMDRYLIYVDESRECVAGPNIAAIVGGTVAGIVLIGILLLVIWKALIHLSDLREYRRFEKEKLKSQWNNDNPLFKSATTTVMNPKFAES
Mac1 fbg inh – inhibitors of CD11b/CD18 adhesion to fibrinogen, primary screen, K562 cells, luminescence. Integrin beta-2 (Homo sapiens) + Integrin alpha-M (Homo sapiens), P05107+P11215. inhibition, % at 10 µM. 0.54% of 93,000 active. ATPlite luminescence; Mn2+ added to activate the integrin;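 active means primary inhibition of 50% or more at 10 µM, then 40% or more on retest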
Calb biofilm kill – clotrimazole potentiators killing Candida biofilms, primary screen, with clotrimazole, Alamar Blue | AID 834, 2007 | C. albicans biofilm + clotrimazole | inhibition, % at 6 µM | 0.14% of 85,000 active;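 active means inhibition above 20%; inactive means inhibition below 20%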;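 further: preformed 24 hr biofilms exposed to compound for 48 hr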
Of the large screens only hits and unclear results are named; the others gave an inactive call.

CCc1cc2c(=O)c(-c3ccc4c(c3)OCCO4)c(C)oc2cc1OS(C)(=O)=O	none (no result: PLK1 kinase inh, Plk1 PBD FP, Calb biofilm kill)
O=C(NCCN1CCOCC1)c1cc(Cl)ccc1[N+](=O)[O-]	none (no result: PLK1 kinase inh, Plk1 PBD FP, Calb biofilm kill)
CCn1c(NCc2cc(Br)ccc2NS(=O)(=O)c2ccc(C)cc2)nc2ccccc21	none (no result: Calb biofilm kill)
CC(C)N(CCNC(=O)c1cn(C)c2ccc(S(=O)(=O)N(C)C)cc2c1=O)Cc1ccccc1	PLK1 kinase inh 59
CCOC(=O)c1ccc(NC(=O)CCc2nc(-c3ccc(C)cc3)no2)cc1	PLK1 kinase inh 64
CCCNC(=O)N1CCC(C(=O)c2cccc(F)c2)CC1	none
Cc1onc(-c2ccccc2Cl)c1C(=O)OCC(=O)Nc1ccc2c(c1)OCO2	Calb biofilm kill 25 (no result: PLK1 kinase inh, Plk1 PBD FP)
Cc1ccc(C)c(N(CC(=O)NC2CCCCC2)C(=O)CCC(=O)Nc2ccccn2)c1	none
COCCn1c(SCC(=O)NCc2ccco2)nnc1-c1c[nH]c2ccccc12	none
CCOC(=O)c1cc2c(C)n(-c3ccc(C)cc3)c(C)c2ccc1=O	none (no result: Calb biofilm kill)
CCN1CCN(CCNC(=O)C2CCCN(Cc3nc(-c4cccc(Cl)c4)oc3C)C2)CC1 (stereo not given)	PLK1 kinase inh 57.0
Cc1nc2c(C(=O)NCCC(C)C)c[nH]n2c(=O)c1Cc1ccccc1F	Mac1 fbg inh 81
CC1Cc2ccccc2N1C(=O)C1CCCN(S(=O)(=O)c2cccc3cccnc23)C1 (stereo not given)	PLK1 kinase inh 55.4
Clc1ccc(CCNc2ncnc3nc[nH]c23)cc1	Mac1 fbg inh 60 (no result: Calb biofilm kill)
Cc1nc2c(C(=O)NCCc3ccccc3)c[nH]n2c(=O)c1Cl	none
COC(=O)Cn1c(CCC(=O)O)ccc1-c1ccccc1	Calb biofilm kill 31
Cc1ccc(NC2c3ccccc3C(=O)N2CCN2CCOCC2)cc1 (stereo not given)	none
O=C(Nc1ccc(F)cc1)c1ccc(CSc2ccccc2)o1	Mac1 fbg inh 97.1 (no result: PLK1 kinase inh, Plk1 PBD FP, Calb biofilm kill)
CCn1c(-c2ccc(N(C)C)cc2)nc2ccccc21	Mac1 fbg inh 59.3
CN(C)c1ccc(-c2nc3ccccc3n2C)cc1	Mac1 fbg inh 77.6 (no result: Calb biofilm kill)
COc1ccc(-n2c(C)cc(C(=O)CN3C(=O)c4ccccc4C3=O)c2C)cc1	none (no result: PLK1 kinase inh, Plk1 PBD FP, Calb biofilm kill)
CCc1ccc(/C=C/C(=O)c2cc(Br)ccc(=O)c2O)cc1	Mac1 fbg inh 74 (no result: Calb biofilm kill)
CCOC(=O)N1CCC(NC(=O)C2CCCN(Cc3nc(-c4cccc(Cl)c4)oc3C)C2)CC1 (stereo not given)	Mac1 fbg inh 59.6 (no result: Calb biofilm kill)
COc1cccc(C(=O)/C=C/Nc2cccc(O)c2)c1	Mac1 fbg inh 91
O=C(NN1C(=O)C2C(c3ccccc3)C=CC(c3ccccc3)C2C1=O)c1cccc(Br)c1 (stereo not given)	none (no result: PLK1 kinase inh, Plk1 PBD FP, Calb biofilm kill)
CCOC(=O)/C(=N\Nc1cc(Cl)ccc1Cl)N1CCN(CC)CC1	none (no result: PLK1 kinase inh, Plk1 PBD FP, Calb biofilm kill)
CCCCCCn1c(NCC)nc2c1c(=O)n(C)c(=O)n2C	Mac1 fbg inh 73
Cc1nc(SCCCSc2n[nH]c(C)n2)n[nH]1	none (no result: Mac1 fbg enh, Mac1 fbg inh, Calb biofilm kill)
CSc1ccccc1NC(=O)c1ccccc1N(Cc1ccccc1)S(C)(=O)=O	none
CCc1ccccc1N1CC23C=CC(O2)C(C(=O)OC)C3C1=O (stereo not given)	PLK1 kinase inh 57
CCc1ccc(N(C)S(=O)(=O)c2ccc3[nH]cc(C(=O)NCCN4CCOCC4)c(=O)c3c2)cc1	Calb biofilm kill 46
O=C(NCCc1c[nH]c2ccccc12)c1cccc(S(=O)(=O)Nc2ccccc2Cl)c1	Mac1 fbg inh 56 (no result: PLK1 kinase inh, Plk1 PBD FP, Calb biofilm kill)
Cn1c(=O)oc2cc(S(=O)(=O)N3CCCC(C(=O)NC4CCCc5ccccc54)C3)ccc21 (stereo not given)	none
CC(=O)N1CCc2cc(C(=O)CN3CCCN(Cc4ccc(F)cc4)C3)ccc21	PLK1 kinase inh 67.8
CC(=O)c1cccc(NC(=O)Nc2ccc3c(c2)N(C)C(=O)CS3)c1	none
C=CCSc1nnc(-c2c[nH]c3ccccc23)n1CC	PLK1 kinase inh 61.4
Cn1cnnc1SCC(=O)c1ccc2c(c1)OCCO2	none
CCn1c(SC(C)C(=O)OC)nnc1-c1c[nH]c2ccccc12 (stereo not given)	PLK1 kinase inh 64.5
Cn1c(=O)c2c(ncn2Cc2ccccc2)n(C)c1=O	none (no result: Mac1 fbg enh, Mac1 fbg inh)
COc1cc(NC(=O)CN2CC(c3ccccc3)CC2=O)cc(OC)c1 (stereo not given)	Calb biofilm kill 20 (no result: PLK1 kinase inh, Plk1 PBD FP, Mac1 fbg enh, Mac1 fbg inh)
O=C(Nc1nccs1)c1cc2c(s1)CCCCC2	Mac1 fbg inh 72
Cc1cc2oc(C(=O)N(Cc3ccccc3)C3CCS(=O)(=O)C3)cc(=O)c2cc1Cl (stereo not given)	none
CCN(CC)S(=O)(=O)c1ccc(N2CCOCC2)c(NS(=O)(=O)c2ccc(C)c(C)c2)c1	none (no result: PLK1 kinase inh, Plk1 PBD FP, Calb biofilm kill)
CN=C(NC#N)SCC(=O)c1ccc(Cl)cc1Cl	PLK1 kinase inh 62
Cn1c(C(=O)NCc2cccs2)cc2c(=O)n(C)c3ccccc3c21	none
COc1ccc(S(=O)(=O)Cc2ccc(C(=O)N3CCN(c4ccccc4F)CC3)o2)cc1	PLK1 kinase inh 63
O=C(O)c1cn(C2CC2)c2cc(N3CCOCC3)c(F)cc2c1=O	none (no result: Mac1 fbg enh, Mac1 fbg inh)
CC(=O)Nc1cc(OC(C)=O)c2nonc2c1OC(C)=O	Plk1 PBD FP 54, Mac1 fbg inh 59 (no result: Calb biofilm kill)
COC(=O)Cc1ccc(NC(=O)c2ccc(C)c(C)c2)cc1	none
O=C(NC(NC(=S)Nc1ccccc1)C(Cl)(Cl)Cl)c1cccc(Cl)c1 (stereo not given)	none (no result: Calb biofilm kill)
COC(=O)N1CC(c2ccccc2)CC1=O (stereo not given)	none
CCOc1ccc(C2C(C(=O)c3ccco3)=C(O)C(=O)N2CCN(C)C)cc1 (stereo not given)	none
COCCNC(=O)NC(=O)COC(=O)c1cc([N+](=O)[O-])ccc1Sc1nc(C)cs1	none
CCOC(=O)Cc1ccc(NC(=O)c2ccc(C(C)(C)C)cc2)cc1	Mac1 fbg inh 97.9
COc1ccc(OCC(=O)Nc2ccc(S(=O)(=O)N3CCOCC3)cc2)cc1	none
CC(C)Sc1nnc(-c2c[nH]c3ccccc23)n1C	PLK1 kinase inh 63.6
Cc1cccc(C(=O)/C=C2/c3ccccc3CC(C)(C)N2C)c1	none (no result: Calb biofilm kill)
CCC(Sc1nnc(-c2ccc(C)c(Cl)c2)n1CC)C(=O)Nc1nccs1 (stereo not given)	Mac1 fbg inh 55.6 (no result: PLK1 kinase inh, Plk1 PBD FP)
CCOC(=O)c1c(C)[nH]c(C)c1C(=O)COC(=O)c1cc2ccccc2cc1O	Mac1 fbg inh 62.2 (no result: PLK1 kinase inh, Plk1 PBD FP, Calb biofilm kill)
Cc1nn(-c2ccccc2)c(Cl)c1/C=C1\SC(=S)NC1=O	Mac1 fbg inh 101.4
CC1(C)Cc2c(sc3c2C2=NCCN2C=N3)CO1	PLK1 kinase inh 57
COCCNC(=O)c1cn(C)c2ccc(S(=O)(=O)N(C)C3CCCCC3)cc2c1=O	PLK1 kinase inh 62
CCN(CC)S(=O)(=O)c1ccc2[nH]cc(C(=O)NCCN3CCCCCC3)c(=O)c2c1	none
COc1ccc(-c2cc(-c3nnc(COC(=O)CC4CC5CCC4C5)o3)c3ccccc3n2)cc1OC (stereo not given)	none (no result: PLK1 kinase inh, Plk1 PBD FP, Calb biofilm kill)
